Bioassay records (PubChem)
ALDH1A1 block: inhibitors of human aldehyde dehydrogenase 1A1; Potency, µM (doses to about 75.3 µM), for the others: top-dose activity, negative = inhibition, most hits filed as inhibitors; Purified ALDH1A1, NADH fluorescence, propionaldehyde substrate; hit rate 7.3% among 220,000;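 further: plate controls were no enzyme wells and a reference inhibitor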
Tau FP inhib: blocks human tau fibril formation measured by polarization; P10636; K18 P301L tau heparin fibrillization, Alexa594 FP, 6 h; Potency, µM (doses to about 57.7 µM), for inactives: at the highest dose activity, negative = inhibition, most hits filed as inhibitors; hit rate 0.39% among 280,000; AID 1468; active means well fitted curve in the direction sought with a large enough effect; inconclusive means small, poorly fitted or top-dose-only effect, or another doubt; inactive means no such curve, though single readings can be large; an effect the other way counts as inactive or inconclusive; further: nearly all actives have a fitted effect of over 55% in size
Target sequence (P10636 561-689 P618L limits assumed): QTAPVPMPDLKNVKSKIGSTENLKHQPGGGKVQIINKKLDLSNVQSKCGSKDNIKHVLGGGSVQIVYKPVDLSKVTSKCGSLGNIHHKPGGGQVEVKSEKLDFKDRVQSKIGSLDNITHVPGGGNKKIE
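K18 P301L tau (15 uM unlabeled/0.24 uM Alexa 594-labeled, final) + compound + heparin 20 uM final; 100 mM NaOAc pH 7; 6 hr 37 C; ThT 30 uM final added, 1 hr RT; FP ex 555/em 632 nm.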
Tau fluor counter: counter-screen for tau fibril formation inhibitors; tau K18 P301L Alexa594 fluorescence, heparin fibrillization; Potency, µM (doses to about 57.7 µM), for inactives: top-dose activity change, negative = decrease; hit rate 0.93% among 280,000; active means well fitted curve in the direction sought with a large enough effect; inconclusive means small, poorly fitted or top-dose-only effect, or another doubt; inactive means no such curve, though single readings can be large; an effect the other way counts as inactive or inconclusive; further: nearly all actives have a fitted effect of over 55% in size
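Human tau K18 P301L (15 uM unlabeled, 0.24 uM Alexa 594-labeled) in 100 mM sodium acetate pH 7 with 20 uM heparin, 6 hr at 37 C. ThT 30 uM added, 1 hr ambient; Alexa 594 FP and total fluorescence read at 555/632 nm.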
HPGD inh: inhibitors of human 15-hydroxyprostaglandin dehydrogenase (HPGD); hit rate 4.3% among 150,000; AID 894; P15428; purified HPGD, NADH fluorescence kinetic, PGE2 substrate; Potency, µM, for inactives: top-dose activity change, negative = inhibition, hits mostly inhibitors
Target sequence (P15428 whole entry, looked up): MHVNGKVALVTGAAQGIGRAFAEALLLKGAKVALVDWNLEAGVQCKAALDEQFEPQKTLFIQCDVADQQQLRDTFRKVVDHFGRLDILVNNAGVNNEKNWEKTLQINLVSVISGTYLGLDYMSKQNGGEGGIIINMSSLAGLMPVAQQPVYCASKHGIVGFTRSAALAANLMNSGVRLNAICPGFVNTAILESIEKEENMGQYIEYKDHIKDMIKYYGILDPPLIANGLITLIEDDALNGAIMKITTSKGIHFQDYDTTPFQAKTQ
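20 nM HPGD preincubated 15 min at room temperature with compound in 50 mM Tris-HCl pH 8, 0.01% Tween 20. Started with 1 mM NAD+ and 30 uM prostaglandin E2; NADH fluorescence (360/450 nm) read 5 times over 30-s intervals, last minus first.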
Tau fibril ThT: blocks human tau fibril formation measured by thioflavin T. P10636. recombinant tau K18 P301L (four-repeat tau fragment), heparin-induced fibrillization, ThT fluorescence. Potency, µM (doses to about 57.4 µM), inactives show top-dose activity, negative = inhibition, hits mostly inhibitors. hit rate 2.1% among 270,000. AID 1460; active means well fitted curve in the direction sought with a large enough effect; inconclusive means small, poorly fitted or top-dose-only effect, or another doubt; inactive means no such curve, though single readings can be large; an effect the other way counts as inactive or inconclusive; further: nearly all actives have a fitted effect of over 55% in size
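Tau K18 P301L fragment (15 uM unlabeled plus 0.24 uM Alexa 594-labeled) in 100 mM sodium acetate pH 7 with compound, fibrillization induced by 20 uM heparin for 6 hr at 37 C. Thioflavin T (30 uM) added, fluorescence read after 1 hr (ex 450, em 510 nm).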
JMJD2E inh: JMJD2E (human) inhibition; B2RXH2; JMJD2E catalytic domain, FDH-coupled NADH fluorescence (FDH is formaldehyde dehydrogenase); Potency, µM (highest dose often 57.1 µM), inactives show at the highest dose activity change, negative = inhibition, usual class: inhibitors; hit rate 1.6% among 230,000;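 further: 0% = wells with enzyme and -100% = buffer wells without enzyme; nearly all actives have a fitted effect of over 50% in size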
Target sequence (B2RXH2 1-337 limits assumed): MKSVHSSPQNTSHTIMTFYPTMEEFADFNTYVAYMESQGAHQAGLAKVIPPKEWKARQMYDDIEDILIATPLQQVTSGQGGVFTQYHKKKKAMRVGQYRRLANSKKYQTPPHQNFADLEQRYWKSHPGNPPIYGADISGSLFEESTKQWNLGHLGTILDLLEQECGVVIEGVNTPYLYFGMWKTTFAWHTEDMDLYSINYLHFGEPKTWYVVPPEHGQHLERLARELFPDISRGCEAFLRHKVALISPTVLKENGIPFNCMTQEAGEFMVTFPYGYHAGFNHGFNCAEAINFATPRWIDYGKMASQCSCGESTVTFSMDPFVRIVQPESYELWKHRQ
Numbers without * were called inactive; ? = inconclusive; . = no result given; ! = repeats disagree; [ ] = dose if it differs, or a comment. Shown are actives, neighbours in structure and some others; about 9.9% of the full set was active somewhere. Unless noted, the call rests on the fitted dose curve; in most records, active means well fitted inhibition curve with a large enough effect (not every such curve was filed as active); inconclusive means small, poorly fitted or top-dose-only effect, or another doubt; inactive means no such curve, though single readings can be large or run the other way. Unless noted, on the % scale 0 is the no-effect control and ±100 the full control effect; potency means the concentration at half of the fitted maximal effect.

SMILES	ALDH1A1 block	Tau FP inhib	Tau fluor counter	HPGD inh	Tau fibril ThT	JMJD2E inh
Cc1ccc(-c2nnc(Nc3ccc(S(N)(=O)=O)cc3)c3ccccc23)cc1S(=O)(=O)N1CCOCC1	.	-23%	?	.	?	.
COc1ccccc1NC(=O)c1ccc(NC(=O)COC(=O)C(C)C)cc1	0.89µM*	1%	-8%	-4%	-5%	9%
C/C(CC(=O)Nc1ccc(Cl)c(C(F)(F)F)c1)=N\NC(=O)c1cc2ccccc2cc1O	5%	-5%	16µM*[quencher]	-12%	13µM*	?
COc1ccc(NCc2cc3cc4c(cc3n(CC(=O)Nc3ccc(F)cc3)c2=O)OCCO4)cc1	.	?	11µM*[quencher]	.	-7%	.
Cc1ccccc1NC(=O)c1c(C)oc2ccc(O)c(CN3CCC(C)CC3)c12	.	-6%	-11%	.	-5%	.
O=C(c1ccc(F)cc1F)N1CCC(c2nc(-c3ccc(S(=O)(=O)N4CCCC4)cc3)no2)CC1	.	0%	-12%	.	-7%	.
CC(C)COc1ccc(C(=O)NCc2ccco2)cc1	?	0%	-2%	16µM*	?	-2%
CC1Cc2ccccc2N1C(=O)CSC1=NCCS1 (stereo not given)	?	?	-8%	-18%	?	-4%
Cc1ccc(NC(=O)C(C)Sc2nc(=O)cc(N)n2-c2ccccc2)cc1 (stereo not given)	11µM*	-8%	-19%	-16%	-12%	-1%
O=c1cc(N2CCc3ccccc32)[nH]c(=O)n1-c1ccc(Br)cc1	?	?	-28%	28µM*	28µM*	?
O=c1[nH]c2ccc(S(=O)(=O)N3CCN(c4ccc(F)cc4)CC3)cc2o1	.	0%	6%	.	3%	1%
CS(=O)(=O)Nc1cccc(-c2nc(NCc3cccnc3)c3ccccc3n2)c1	7%	-15%	?	-15%	-10%	9%
COc1cccc(CNC(=O)c2sc3ncccc3c2-n2c(C)ccc2C)c1OC	.	-4%	-8%	.	?	.
Cc1cc(C)cc(NS(=O)(=O)c2cc(C(=O)NCc3ccccn3)ccc2Cl)c1	9%	9%	-12%	-1%	-7%	-4%
COc1ccc2nc(-n3c(O)c(C4=c5ccccc5=NC4=O)[nH]c3=S)sc2c1	-12%	?	8.9µM*[quencher]	-14%	2.2µM*	14%
CCCCn1cc(S(=O)(=O)c2ccc(C)c(C)c2)c(=O)c2cc(F)c(N(CC)CC)cc21	.	0%	-9%	.	-14%	.
O=Nc1ccc2oc(=O)ccc2c1	0.13µM*	?	-24%	16µM*	?	-6%
c1ccc(C[n+]2cccc3c4ccccc4ccc32)cc1	?	1%	5%	?	-1%	?
C/C(=C\C(=O)c1ccc(Br)cc1)Nc1ccc(Cl)cc1	?	2%	12%	-27%	13%	1%
IC(I)I	13µM*	.	.	-13%	.	.
COc1ccc(C2C(=O)c3ccccc3C2=Nc2ccc(Br)cc2)cc1 (stereo not given)	28µM*	4%	2%	7.1µM*	7%	4%
COc1ccc(C)c2sc(N(Cc3cccnc3)C(C)=O)nc12	.	?	-17%	.	-12%	.
CCOC(=O)/C(C#N)=C/c1cc(C)n(-c2ccc(C)cc2)c1C	11µM*	-9%	-20%	-14%	?	?
COc1ccccc1C(c1nnnn1C(C)(C)C)N1CCN(C(=O)c2ccco2)CC1 (stereo not given)	25µM*	0%	-12%	2%	-8%	2%
Cc1cccc(N2CCN(C(=O)Nc3cn(CC(C)C)c(=O)c4ccccc34)CC2)c1C	.	1%	-3%	.	?	.
SMILES	ALDH1A1 block	Tau FP inhib	Tau fluor counter	HPGD inh	Tau fibril ThT	JMJD2E inh
CCn1c(SCC(=O)Nc2ccccc2OC)nc2ccccc2c1=O	-6%	0%	-14%	-16%	-9%	4%
Cc1cc(Cl)ccc1OCCCC(=O)N1CCCCC1	-14%	10%	-10%	6.3µM*	-16%	0%
CC(=O)c1cccc(NC(=S)NC(=O)CC(C)(C)C)c1	-4%	-3%	-8%	16µM*	-3%	6%
Cc1cc(Cl)ccc1NC(=O)CCS(=O)(=O)c1cc2c(cc1C)NC(=O)CO2	.	-2%	-6%	.	-9%	.
C=CCCCCCCCCC(=O)Nc1ncccn1	.	-5%	-5%	.	-2%	-3%
CCSc1nc2ccccc2n1C(=O)/C=C\c1ccc(OC)c(OC)c1	10%	?	-18%	-10%	10µM*	0%
Cc1ccc(-c2cc(C(=O)NCc3cnn(C)c3C)c3cc(Br)ccc3n2)cc1	1%	-5%	?	-3%	?	-14%
CC1CCCCN1C(=O)CNCC1CCCO1 (stereo not given)	-8%	-5%	4%	.	-3%	5%
Cc1ccc(OCCCCn2ccnc2)c([N+](=O)[O-])c1	1.6µM*	1%	-3%	.	1%	-29%
N#C/C(C(=O)NCCc1ccccc1)=C1/N=C(NC(=O)c2cccs2)c2ccccc21	4%	9%	-3%	-27%	-9%	-3%
Cc1ccc2c(=O)cc(C(=O)Nc3ccc(S(=O)(=O)N4CCCCCC4)cc3)oc2c1C	.	-4%	?	.	-13%	.
CCCCC1(C)OC(=O)C(=Cc2ccc(N(C)C)cc2)C(=O)O1 (stereo not given)	1.1µM*	2%	5%	11µM*	-3%	-3%
Cc1cc(C2=NNC(=NCCc3ccccc3)SC2)c(C)n1CC1CCCO1 (stereo not given)	?	-1%	-2%	.	-19%	?
O=C(Nc1nc2ccc(F)cc2s1)C1CCN(S(=O)(=O)c2cc([N+](=O)[O-])ccc2Cl)CC1	?	?	7.1µM*[quencher]	-15%	?	-16%
CN(CC(=O)Nc1ccccc1-c1ccccc1)Cc1ccccc1Cl	?	-2%	-10%	.	-16%	-8%
CCOC(=O)CNC(=O)O[C@@H]1C(=O)c2cc(OC)ccc2O[C@H]1c1ccc(OC)c(Br)c1	2%	-4%	?	-7%	-15%	?
Nc1nc2c(c(=O)[nH]1)CN(CCCN1CCOCC1)CN2	8%[13.5 µM]	.	.	-11%	.	.
COc1ccc(-c2cnc(N)n2CC2CCCO2)cc1 (stereo not given)	40µM*	3%	3%	-18%	1%	68%
COc1ccc(C(=O)c2oc3ccc(OC)cc3c2N)cc1	?	8%	14µM*[quencher]	-8%	11µM*	?
COc1ccc(-c2noc(CNC(=O)COc3cccc(C)c3C)n2)cc1	.	13%	-28%	.	-17%	.
O=C(N/N=C/c1ccc(O)cc1)c1ccc(NC(=O)c2ccccc2Br)cc1	?	7%	?	14µM*	-29%	-22%
Cc1nn(Cc2ccccc2)c(Cl)c1C(=O)OCC(=O)NC(=O)NC12CC3CC(CC(C3)C1)C2	3%	4%	-11%	-15%	-7%	9%
CCCn1cnc2c(sc3nc4c(cc32)CSC(C)(C)C4)c1=O	0.56µM*	-5%	1%	-26%	-1%	-6%
Cc1ccccc1-c1nccc(NCCN2CCOCC2)n1	32µM*	.	.	.	.	.
CCOc1cc(/C=C2/SC(=S)N(CC3CCCO3)C2=O)ccc1O (stereo not given)	0.45µM*	-3%	-29%	.	-13%	?
